Assay results reported in PubChem BioAssay (NCATS).
Results filed as inconclusive are left out. A call without a number means that no potency is given here. A number with no mark means an inactive call. The source made the active and inactive calls. Unless noted, calls follow the shape of the full dose curve.

How the values were obtained:
[1] = Primary qHTS for Huh7 cytotoxicity: counterscreen for inhibitors of MERS-S pseudotyped particle cell entry (AID 1479147); also: potency is read from the fitted curve at half-maximal effect
[2] = Primary qHTS for inhibitors of MERS-S pseudo-typed particle cell entry (AID 1479149); also: nearly all actives have a fitted effect of over 60% in size; also: potency is read from the fitted curve at half-maximal effect
[3] = Primary qHTS for Vero E6 cytotoxicity: counterscreen for inhibitors of SARS-S pseudo-typed particle cell entry (AID 1479150); also: potency is read from the fitted curve at half-maximal effect
[4] = Primary qHTS for inhibitors of La Crosse Virus (LACV) - induced cell death in SH-SY5Y cells (AID 1508616; active = well fitted curve in the direction sought with a large enough effect; an effect the other way counts as inactive or inconclusive;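 also: top concentration of the series differs between compounds; higher means more rescue of cells from virus-induced death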)
Outline: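 Cytopathicity rescue screen: compounds pinned onto SH-SY5Y cells, which are then infected with LACV (MOI 0.01) and held 6 days at 37C. Percent activity is scaled between infected DMSO control and uninfected DMSO control.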

[5] = biological target: Calcium and integrin-binding protein 1 (Homo sapiens) (UniProt Q99828); test: Primary qHTS for Identification of Calcium Integrin Binding Protein 1 (CIB1) Competitor (AID 1508620; active = well fitted curve in the direction sought with a large enough effect; an effect the other way counts as inactive or inconclusive;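 also: GST tagged CIB1 binding a fluorescein labelled alphaIIb integrin peptide tracer; top concentration of the series differs between compounds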)
Chain of Calcium and integrin-binding protein 1 (Homo sapiens) (Q99828 whole entry, looked up): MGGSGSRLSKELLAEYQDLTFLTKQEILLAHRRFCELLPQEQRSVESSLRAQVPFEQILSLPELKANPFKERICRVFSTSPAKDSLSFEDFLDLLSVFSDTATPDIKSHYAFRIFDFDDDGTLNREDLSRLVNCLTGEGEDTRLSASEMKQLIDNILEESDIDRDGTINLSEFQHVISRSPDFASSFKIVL
Outline: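 Fluorescence polarization competition: GST-tagged CIB1 (1 uM final) preincubated with compound 15 min at room temperature, then FITC-labelled alphaIIb peptide (100 nM final) added. After 15 min at room temperature, polarization read at Ex 480/Em 540.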

[6] = Confirmatory qHTS for VERO E6 Cytotoxicity Assay: Counterscreen for SARS-CoV-2 CPE Assay (AID 1508605); also: series mostly up to about 20 µM; nearly all actives have a fitted effect of over 60% in size

O=C(OCc1ccccc1)c1ccc(O)cc1
Potency [1]: inactive
Potency [2]: inactive
Potency [3]: inactive

CN1CCN(c2cc3c(cc2F)c(=O)c(C(=O)O)cn3-c2ccc(F)cc2)CC1
Potency [1]: inactive
Potency [2]: inactive
Potency [3]: inactive

CN(C)CCC(c1ccccc1)c1ccccn1 (centres undefined)
Potency [1]: inactive
Potency [2]: inactive
Potency [3]: inactive

CN1CCN(C2=Nc3ccccc3Sc3ccc(Cl)cc32)CC1
Potency [1]: inactive
Potency [2]: inactive
Potency [3]: inactive

Nc1ccn(C2CO[C@H](CO)O2)c(=O)n1 (some centres undefined)
Potency [1]: inactive
Potency [2]: inactive
Potency [3]: inactive

CN(C)CC[C@@H](c1ccc(Cl)cc1)c1ccccn1
Potency [1]: inactive
Potency [2]: inactive
Potency [3]: inactive

CCOc1ccccc1C(N)=O
Potency [1]: inactive
Potency [2]: inactive
Potency [3]: inactive

NC(=O)Cc1cccc(C(=O)c2ccccc2)c1N
Potency [1]: inactive
Potency [2]: inactive
Potency [3]: inactive

CC(=O)OCC(=O)NCCCOc1cccc(CN2CCCCC2)c1
Potency [1]: inactive
Potency [2]: inactive
Potency [3]: inactive

CCOC(=O)[C@H](CCc1ccccc1)N[C@@H](C)C(=O)N1C(=O)N(C)C[C@H]1C(=O)O
Potency [1]: inactive
Potency [2]: inactive
Potency [3]: inactive

CCOc1ccc(Cc2nccc3cc(OCC)c(OCC)cc23)cc1OCC
Potency [1]: 12.6 µM (active)
Potency [2]: 3.55 µM (active)
Potency [3]: 17.8 µM (active)

C[C@@H](C1=C(CCN(C)C)Cc2ccccc21)c1ccccn1
Potency [1]: inactive
Potency [2]: inactive
Potency [3]: inactive

O=c1[nH]c(=O)c2[nH]c(=O)[nH]c2[nH]1
outcome [1]: inactive [at 11.4 µM]
outcome [2]: inactive [at 11.4 µM]
outcome [3]: inactive [at 11.4 µM]

CCOC(=O)c1cc(=O)c2c(OCC(COc3cccc4oc(C(=O)OCC)cc(=O)c34)OC(=O)[C@@H](N)CCCCN)cccc2o1
Potency [1]: inactive
Potency [2]: inactive
Potency [3]: inactive

COc1ccc(C(Cl)=C(c2ccc(OC)cc2)c2ccc(OC)cc2)cc1
Potency [1]: inactive
Potency [2]: inactive
Potency [3]: inactive

CCCCNc1ccc(C(=O)OCCN(C)C)cc1
Potency [1]: inactive
Potency [2]: inactive
Potency [3]: inactive

CCOCCn1c(N2CCCN(C)CC2)nc2ccccc21
Potency [1]: inactive
Potency [2]: inactive
Potency [3]: inactive

OC(CCN1CCCCC1)(c1ccccc1)c1ccccc1
Potency [1]: inactive
Potency [2]: inactive
Potency [3]: inactive

c1ccc(CC2=NCCN2)cc1
Potency [1]: inactive
Potency [2]: inactive
Potency [3]: inactive

NS(=O)(=O)c1cc2c(cc1Cl)CN(C1CCCCC1)C2=O
Potency [1]: inactive
Potency [2]: inactive
Potency [3]: inactive

COC1=C(OC)C(=O)C(CCCCCCCCCCO)=C(C)C1=O
Potency [1]: inactive
Potency [2]: inactive
Potency [3]: inactive

O=C(OCC(O)CO)c1ccccc1Nc1ccnc2c(C(F)(F)F)cccc12 (centres undefined)
Potency [1]: inactive
Potency [2]: inactive
Potency [3]: inactive

CCCC(=O)O[C@]1(C(=O)CC)CC[C@H]2[C@@H]3CCC4=CC(=O)CC[C@]4(C)[C@H]3[C@@H](O)C[C@@]21C
Potency [1]: inactive
Potency [2]: inactive
Potency [3]: inactive

CC(=O)Nc1ccc(S(=O)(=O)Nc2ccc([N+](=O)[O-])cc2)cc1
Potency [1]: inactive
Potency [2]: inactive
Potency [3]: inactive

Cc1ccc(N(CC2=NCCN2)c2cccc(O)c2)cc1
Potency [1]: inactive
Potency [2]: inactive
Potency [3]: inactive

Cc1ccc(/C(=C\CN2CCCC2)c2ccccn2)cc1
Potency [1]: inactive
Potency [2]: inactive
Potency [3]: inactive

CCCCNc1ccc(C(=O)OCCN(CC)CC)cc1
Potency [1]: inactive
Potency [2]: inactive
Potency [3]: inactive

COc1ccc2cc3[n+](cc2c1OC)CCc1cc2c(cc1-3)OCO2
Potency [1]: inactive
Potency [2]: 12.6 µM (active)
Potency [3]: inactive

CCOC(=O)OC(C)OC1=C(C(=O)Nc2ccccn2)N(C)S(=O)(=O)c2ccccc21 (centres undefined)
Potency [1]: inactive
Potency [2]: inactive
Potency [3]: inactive

C[C@H](O)C(=O)Nc1c(I)c(C(=O)NC(CO)CO)c(I)c(C(=O)NC(CO)CO)c1I
Potency [1]: inactive
Potency [2]: inactive
Potency [3]: inactive

O=C1OC(c2ccc(O)cc2)(c2ccc(O)cc2)c2ccccc21
Potency [1]: inactive
Potency [2]: inactive
Potency [3]: inactive

NS(=O)(=O)c1cc(C(=O)O)c(NCc2ccco2)cc1Cl
Potency [1]: inactive
Potency [2]: inactive
Potency [3]: inactive

C[N+]1(C)CCC(=C(c2ccccc2)c2ccccc2)CC1
Potency [1]: inactive
Potency [2]: inactive
Potency [3]: inactive

COc1ccnc2c1CCCCC2S(=O)c1nc2ccccc2[nH]1 (centres undefined)
Potency [1]: inactive
Potency [2]: inactive
Potency [3]: inactive

CN(C)CCN(Cc1ccccc1)c1ccccn1
Potency [1]: inactive
Potency [2]: inactive
Potency [3]: inactive

CN(C)CCCOC1(Cc2ccccc2)CCCCCC1
Potency [1]: inactive
Potency [2]: inactive
Potency [3]: inactive

C=CCOc1cc(Cl)ccc1C(=O)NCCN(CC)CC
Potency [1]: inactive
Potency [2]: inactive
Potency [3]: inactive

CCOC(=O)c1ccc(OC(=O)CCCCCN=C(N)N)cc1
Potency [1]: inactive
Potency [2]: inactive
Potency [3]: inactive

C/C=C/C(=O)N(CC)c1ccccc1C
Potency [1]: inactive
Potency [2]: inactive
Potency [3]: inactive

CCOc1ccc(C(=O)OCCN(CC)CC)cc1
Potency [1]: inactive
Potency [2]: inactive
Potency [3]: inactive

CN1CCC(=C2c3ccccc3CC(=O)c3sccc32)CC1
Potency [1]: inactive
Potency [2]: inactive
Potency [3]: inactive

Cn1cc(C(=O)[C@@H]2CCc3nc[nH]c3C2)c2ccccc21
Potency [1]: inactive
Potency [2]: inactive
Potency [3]: inactive

Cc1c(-c2ccccc2)oc2c(C(=O)OCCN3CCCCC3)cccc2c1=O
Potency [1]: inactive
Potency [2]: inactive
Potency [3]: inactive

C1CCN2C[C@@H]3C[C@@H](CN4CCCC[C@@H]34)[C@H]2C1
Potency [1]: inactive
Potency [2]: inactive
Potency [3]: inactive

CCc1ccc(C(=O)C(C)CN2CCCCC2)cc1 (centres undefined)
Potency [1]: inactive
Potency [2]: inactive
Potency [3]: inactive

C(=C\c1ccccc1)/CN1CCN(C(c2ccccc2)c2ccccc2)CC1
Potency [1]: inactive
Potency [2]: inactive
Potency [3]: inactive

CCCCN1CCCC[C@H]1C(=O)Nc1c(C)cccc1C
Potency [1]: inactive
Potency [2]: inactive
Potency [3]: inactive

CCn1c(=O)c2c(nc(C=Cc3ccc(OC)c(OC)c3)n2C)n(CC)c1=O
Potency [1]: inactive
Potency [2]: inactive
Potency [3]: inactive

CC[N+](CC)(CC(=O)Nc1c(C)cccc1C)Cc1ccccc1
Potency [1]: inactive
Potency [2]: inactive
Potency [3]: inactive

CCCCCCCCCCCCOS(=O)(=O)O
Potency [1]: inactive
Potency [2]: inactive
Potency [3]: inactive

Cc1cc(C(C)(C)C)cc(C)c1CC1=NCCN1
Potency [1]: inactive
Potency [2]: inactive
Potency [3]: inactive

C=C1c2cccc(O)c2C(O)=C2C(=O)[C@]3(O)C(O)=C(C(N)=O)C(=O)[C@@H](N(C)C)[C@@H]3[C@@H](O)[C@H]12
Potency [1]: inactive
Potency [2]: inactive
Potency [3]: inactive

C=CCc1ccccc1OCC(O)CNC(C)C (centres undefined)
Potency [1]: inactive
Potency [2]: inactive
Potency [3]: inactive

CCC1NC(=O)c2cc(S(N)(=O)=O)c(Cl)cc2N1 (centres undefined)
Potency [1]: inactive
Potency [2]: inactive
Potency [3]: inactive

CN(C)CCN1C(=O)c2ccccc2N(C)c2ccccc21
Potency [1]: inactive
Potency [2]: inactive
Potency [3]: inactive

O=c1oc2c(O)c(O)cc3c(=O)oc4c(O)c(O)cc1c4c23
Potency [1]: inactive
Potency [2]: inactive
Potency [3]: inactive

CN1CCC(=C2c3ccccc3CCc3cccnc32)CC1
Potency [1]: inactive
Potency [2]: inactive
Potency [3]: inactive

OC(CCCN1CCCCC1)(c1ccccc1)c1ccccc1
Potency [1]: inactive
Potency [3]: inactive

O=c1[nH]c(=O)n([C@H]2C[C@H](O)[C@@H](CO)O2)cc1C(F)(F)F
Potency [1]: inactive
Potency [2]: 10 µM (active)
Potency [3]: inactive

C#CC1(O)CC[C@H]2[C@@H]3CCC4=CCCC[C@@H]4[C@H]3CC[C@@]21C (some centres undefined)
Potency [1]: inactive
Potency [2]: inactive
Potency [3]: inactive

C#C[C@]1(O)CC[C@H]2[C@@H]3CCC4=CC(=O)CCC4=C3C=C[C@@]21CC
Potency [1]: inactive
Potency [2]: inactive
Potency [3]: inactive
outcome [4]: inactive
Potency [5]: inactive

CC1CC(=O)NN=C1c1ccc(NCC(C)(C)NCC(O)COc2cc(Cl)ccc2C#N)cc1 (centres undefined)
Potency [1]: inactive
Potency [2]: inactive
Potency [3]: inactive

Clc1ccc(Cn2c(CN3CCCC3)nc3ccccc32)cc1
Potency [1]: inactive
Potency [3]: inactive

CCCCC(CC)COC(=O)C(C#N)=C(c1ccccc1)c1ccccc1 (centres undefined)
Potency [1]: inactive
Potency [2]: inactive
Potency [3]: inactive

O=C(Nc1ccc(Cl)cc1)Nc1ccc(Cl)c(C(F)(F)F)c1
Potency [1]: inactive
Potency [3]: inactive

CC(=O)OCC(=O)Nc1cc(C#N)cc(NC(=O)COC(C)=O)c1Cl
Potency [1]: inactive
Potency [2]: inactive
Potency [3]: inactive

CN(C)CCOC(c1ccccc1)c1ccc(Br)cc1 (centres undefined)
Potency [1]: inactive
Potency [2]: inactive
Potency [3]: inactive
Potency [6]: inactive

CC(C)(C)c1ccc(C(=O)CCCN2CCC(OC(c3ccccc3)c3ccccc3)CC2)cc1
Potency [1]: inactive
Potency [3]: inactive

c1ccc(CNCCNCc2ccccc2)cc1
Potency [1]: inactive
Potency [3]: inactive

CN(C)CCOc1ccccc1Cc1ccccc1
Potency [1]: inactive
Potency [3]: inactive

CCCCCCCCCCCCCCCCC(C(=O)O)C(O)(CC(=O)O)C(=O)O (centres undefined)
Potency [1]: inactive
Potency [2]: inactive
Potency [3]: inactive

CCN[C@@H]1C[C@H](N)[C@@H](OC2OC(CN)=CCC2N)[C@H](O)[C@H]1O[C@H]1OC[C@](C)(O)[C@H](NC)[C@H]1O (some centres undefined)
activity change, negative = cytotoxicity [1]: -16.5% [at 0.573 µM]
outcome [2]: inactive [at 0.573 µM]
activity change, negative = cytotoxicity [3]: -4.98% [at 0.573 µM]

COc1ccc2c(c1)C(=O)N(CCc1ccc(S(=O)(=O)NC(=O)NC3CCCCC3)cc1)C(=O)C2(C)C
Potency [1]: inactive
Potency [3]: inactive

CCCCCCOC(=O)NC(=N)c1ccc(NCc2nc3cc(C(=O)N(CCC(=O)OCC)c4ccccn4)ccc3n2C)cc1
Potency [1]: inactive
Potency [2]: 10 µM (active)
Potency [3]: inactive

CC(=O)[C@@]1(O)CC[C@H]2[C@@H]3C[C@H](C)C4=CC(=O)CC[C@]4(C)[C@H]3CC[C@@]21C
Potency [1]: inactive
Potency [2]: inactive
Potency [3]: inactive

CCOc1ccccc1O[C@H](c1ccccc1)[C@H]1CNCCO1
Potency [1]: inactive
Potency [2]: inactive
Potency [3]: inactive

C=C1C[C@H]2[C@@H]3C=C(C)C4=CC(=O)CC[C@]4(C)[C@H]3CC[C@]2(C)[C@@]1(OC(C)=O)C(C)=O
Potency [1]: inactive
Potency [3]: inactive

CC/C(=C(/CC)c1ccc(O)cc1)c1ccc(O)cc1
Potency [1]: inactive
Potency [3]: inactive

CCN(CC)CCOC(=O)C(Cc1cccc2ccccc12)CC1CCCO1 (centres undefined)
Potency [1]: inactive
Potency [2]: inactive
Potency [3]: inactive

Cc1ncc(COP(=O)(O)O)c(C=O)c1O
Potency [1]: inactive
Potency [2]: inactive
Potency [3]: inactive

COc1ccccc1OC(=O)Oc1ccccc1OC
Potency [1]: inactive
Potency [2]: inactive
Potency [3]: inactive

COCCOC(=O)C1=C(C)NC(C)=C(C(=O)OC/C=C/c2ccccc2)C1c1cccc([N+](=O)[O-])c1 (centres undefined)
Potency [1]: inactive
Potency [3]: inactive
